Source: PubChem BioAssay
Shown are actives, neighbours in structure and some others; about 10% of the full set was active somewhere.
Pf growth 96h: P. falciparum growth inhibition at 96 hours | P. falciparum luciferase reporter growth, 96 h | Potency, µM (series often up to 28.7 µM), inactives show top-dose activity change, negative = inhibition, most hits filed as inhibitors | 320,000 tested, 6.9% active | AID 504834; active means well fitted inhibition curve with a large enough effect; inconclusive means small, poorly fitted or top-dose-only effect, or another doubt; inactive means no such curve, though single readings can be large or run the other way; further: on the % scale 0 is the no-effect control and ±100 the full control effect
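Readout is luminescence from an integrated firefly luciferase in P. falciparum. Red cells, 2% hematocrit and 0.05% parasitemia final, were cultured with compound through two parasite generations (96 hours) at 37 C, 5% CO2.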
Pf growth 48h: inhibits P. falciparum growth in the first generation, 48 h. 310,000 tested, 5.9% active. Potency, µM (highest dose often 28.7 µM), without a hit: top-dose activity change, negative = inhibition, hits mostly inhibitors. AID 504832. P. falciparum luciferase growth in erythrocytes, 48 h; active means well fitted inhibition curve with a large enough effect; inconclusive means small, poorly fitted or top-dose-only effect, or another doubt; inactive means no such curve, though single readings can be large or run the other way; further: on the % scale 0 is the no-effect control and ±100 the full control effect
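Firefly luciferase activity from engineered P. falciparum reports growth; inhibitors lower the luminescent signal. Cultures contained 2% hematocrit erythrocytes at 0.1% final parasitemia.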
SARS PLpro yeast: inhibitors of SARS-CoV papain-like protease in yeast | S. cerevisiae expressing SARS-CoV PLpro, growth rescue | Potency, µM (highest dose often 32.9 µM), for inactives: at the highest dose activity, positive = growth rescue, actives largely listed as activators | 330,000 tested, 0.19% active | AID 485353; further: 0% is about no effect; nearly all actives have a fitted effect of over 55% in size
NS1 inh: influenza NS1 inhibition | 270,000 tested, 0.4% active | Potency, µM (doses to about 46.1 µM), for inactives: at the highest dose activity, positive = more growth; further: actives are rising curves; nearly all actives have a fitted effect of over 50% in size
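Compounds were scored for reversing the slow growth caused by influenza A NS1 in S. cerevisiae, measured by optical density at 600 nm. Assay medium contained 2% galactose at pH 6.0; NS1-free yeast of the same strain were the positive control.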
An asterisk follows results filed as active; [ ] = another dose, or the depositor's remark. Unless noted, the call rests on the fitted dose curve. Potency means the concentration at half of the fitted maximal effect.

For O=C(CN(Cc1ccccc1F)S(=O)(=O)c1ccc(Cl)cc1)NCCC1=CCCCC1 the results were Pf growth 96h 12µM*, Pf growth 48h inconclusive, SARS PLpro yeast -1% and NS1 inh 3%.
`COc1ccc(CNC(=O)C2CCN(c3nn4c(=O)cc(C)nc4s3)CC2)cc1` gave Pf growth 96h inconclusive, Pf growth 48h -13%, SARS PLpro yeast inconclusive and NS1 inh 7%.
`COc1ccc(C2C(C(=O)NCc3ccccn3)CCC(=O)N2c2cc(OC)c(OC)c(OC)c2)cc1` (stereo not drawn) gave Pf growth 96h 12µM*, Pf growth 48h 15% and SARS PLpro yeast 4%.
For O=C(NC1C2CC3CC(C2)CC1C3)C1CC1 (stereo not drawn) the results were Pf growth 96h 27%, Pf growth 48h 7.4µM*, SARS PLpro yeast -11% and NS1 inh -2%.
Screening CC(=O)Nc1sc2c(c1C(c1cccc(Cl)c1)N1CCN(CCO)CC1)CCCC2 (stereo not drawn) returned Pf growth 96h -25%, Pf growth 48h inconclusive, SARS PLpro yeast 0% and NS1 inh -5%.
For Cc1cccc(CCNS(=O)(=O)c2cc3c(cc2C)NC(=O)CO3)c1 the results were Pf growth 96h 9.3µM*, Pf growth 48h 17%, SARS PLpro yeast -3% and NS1 inh 14%.
Screening CC(C)Cn1c(SCC#N)nc2ccccc2c1=O returned Pf growth 96h 18%, Pf growth 48h -15%, SARS PLpro yeast 10% and NS1 inh -13%.
For CC1(C)N=C(N)NC(Nc2ccccc2Cl)=N1 the results were Pf growth 96h 31% and Pf growth 48h -34%.
Screening CCOC(=O)N1CCN(C(=O)c2ccc3c(c2)N(Cc2ccccc2)CCS3)CC1 returned Pf growth 96h 12µM*, Pf growth 48h inconclusive, SARS PLpro yeast 1% and NS1 inh -1%.
O=C(C1=C[C@H](c2csc3ccccc23)C[C@H](OCCCCO)O1)N1CCN(Cc2ccc3c(c2)OCO3)CC1 was read as Pf growth 96h 1.5µM*, Pf growth 48h 2.3µM*, SARS PLpro yeast -1% and NS1 inh -14%.
For Cc1nn(C)cc1CN(C)S(=O)(=O)c1cccc([N+](=O)[O-])c1 the results were Pf growth 96h -24%, Pf growth 48h 7%, SARS PLpro yeast 0% and NS1 inh 2%.
COC(=O)N/N=C\c1ccccc1OC/C=C/c1ccccc1 was read as Pf growth 96h 9.3µM*, Pf growth 48h inconclusive, SARS PLpro yeast -3% and NS1 inh -7%.
For COc1ccccc1C(=O)NC(=O)COC(=O)CCS(=O)(=O)c1ccc(C)cc1 the results were Pf growth 96h inconclusive, Pf growth 48h 5% and SARS PLpro yeast 2%.
`COc1ccc(C2c3sc(=O)[nH]c3SC3C4CCC(C4)C23)cc1OC` (stereo not drawn) gave Pf growth 96h 9.3µM*, Pf growth 48h inconclusive, SARS PLpro yeast -36% and NS1 inh 20%.
`Cc1ccccc1-c1nc(C(=O)NCC2CCCO2)cc2c1[nH]c1ccccc12` (stereo not drawn) gave Pf growth 96h 12µM*, Pf growth 48h inconclusive, SARS PLpro yeast -13% and NS1 inh -34%.
`Cc1ccc(C)c(NC(=O)c2nc(-c3ccccc3)n(-c3ccccc3)n2)c1` gave Pf growth 96h 9.3µM*, SARS PLpro yeast 7% and NS1 inh -4%.
Screening CNc1ccc(/C=C/C(=O)c2ccc(C)cc2)cc1[N+](=O)[O-] returned Pf growth 96h 12µM*, Pf growth 48h 9%, SARS PLpro yeast 14% and NS1 inh -3%.
For CCOC(=O)C1=C(COC(=O)CNC(=O)c2ccc(Cl)cc2Cl)NC(=O)NC1C (stereo not drawn) the results were Pf growth 96h 10%, Pf growth 48h 16% and SARS PLpro yeast -6%.
`Cc1ccc(S(=O)(=O)Nc2cc(C)cn(Cc3ccccc3)c2=O)cc1` gave Pf growth 96h 2%, Pf growth 48h inconclusive, SARS PLpro yeast -1% and NS1 inh -31%.
`Cc1nn(C)cc1C(=O)Nc1ccc2c(c1)OCCO2` gave Pf growth 96h 0%, Pf growth 48h 114%, SARS PLpro yeast -1% and NS1 inh 7%.
`CC1CC(C)CN(S(=O)(=O)c2ccc(NC(=O)c3ccc(=O)[nH]c3)cc2)C1` (stereo not drawn) gave Pf growth 96h inconclusive, Pf growth 48h -29% and SARS PLpro yeast 6%.
Screening CCOC(=O)c1cc(S(=O)(=O)N2CCCC2)cn1C returned Pf growth 96h 20%, Pf growth 48h 1%, SARS PLpro yeast -6% and NS1 inh 1%.
`COc1ccc(C(=O)NCCOC(C)C)cc1OC1CCN(C(C)=O)CC1` gave Pf growth 96h 10µM*, Pf growth 48h 11%, SARS PLpro yeast -1% and NS1 inh -4%.
For Cc1cc(N2CCC(C(=O)NC3CC3)CC2)nc(-c2ccccc2)n1 the results were Pf growth 96h inconclusive, Pf growth 48h 3.7µM*, SARS PLpro yeast -7% and NS1 inh -1%.
`O=C(O)CC[C@@]1(c2ccccc2)NC(=O)NC1=O` gave NS1 inh -1%.
Cc1n[nH]c(C)c1CCCCOc1ccccc1F was read as Pf growth 96h 2.1µM*, Pf growth 48h 16%, SARS PLpro yeast 5% and NS1 inh -3%.
`Cc1cc2c(=O)n(Cc3ccco3)c(SCC(=O)c3ccc(Cl)s3)nc2s1` gave Pf growth 96h 202%, Pf growth 48h 5.9µM*, SARS PLpro yeast 3% and NS1 inh 1%.
CC(C)(C)NC(=O)C(c1ccncc1)N(C(=O)Cn1nnc(-c2ccc(F)cc2)n1)c1ccc(F)cc1 (stereo not drawn) was read as Pf growth 96h 4%, Pf growth 48h 2.6µM*, SARS PLpro yeast 0% and NS1 inh -1%.
O=C(NCCc1ccccc1)c1ccc(Cl)c(S(=O)(=O)N2CCCC2)c1 was read as Pf growth 96h 10µM*, Pf growth 48h -16%, SARS PLpro yeast -5% and NS1 inh -22%.
Screening Cc1ccnc(NS(=O)(=O)c2ccc(-n3cccn3)cc2)c1 returned Pf growth 96h 10µM*, Pf growth 48h 47%, SARS PLpro yeast 5% and NS1 inh 8%.
CCN1CCN(S(=O)(=O)Cc2ccccc2Cl)CC1 was read as Pf growth 96h inconclusive, Pf growth 48h 11%, SARS PLpro yeast 4% and NS1 inh 5%.
Screening c1ccc(Nc2nnc(-c3cccnc3)s2)cc1 returned Pf growth 96h 113%, SARS PLpro yeast 1% and NS1 inh -1%.
CCOc1ncccc1C(=O)Nc1c(C)n(C)n(-c2ccccc2)c1=O was read as Pf growth 96h 25%, Pf growth 48h -4%, SARS PLpro yeast 8% and NS1 inh -16%.
Screening CC(=O)c1ccc(OCCCC(=O)Nc2cccc(-c3nn[nH]n3)c2)cc1 returned Pf growth 96h 11%, Pf growth 48h 2%, SARS PLpro yeast 5% and NS1 inh -3%.
